Data from PubChem BioAssay (EPA / NIEHS).
Activity calls are given as the source filed them. The calls were made as follows: active = hit-call score of the fitted dose curve at least 0.9, where 1 is the maximum; inactive = score below 0.9.

Tests used:
Conditions in all cases: mRNA level, 48 h; actives raise or lower the signal
[1] = read-out: Fatty Acid-Binding Protein 1 (FABP1), FABP1 (gene 2168); experiment: LTEA_HepaRG_FABP1: Life Technologies and Expression Analysis (LTEA) Assay for Fatty Acid-Binding Protein 1 (FABP1) using HepaRG (AID 2283494)
Summary of the method: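 Values reflect bidirectional concentration-response fitting of FABP1 mRNA change against 0.5% DMSO controls. Human HepaRG cultures received eight half-log doses (top 100 uM) for 48 h; expression quantified by TaqMan qRT-PCR with housekeeping-gene normalization.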

[2] = read-out: Cytochrome P450 4A22 (Homo sapiens) (UniProt Q5TCH4); experiment: LTEA_HepaRG_CYP4A22: Life Technologies and Expression Analysis (LTEA) Assay for Cytochrome P450 4A22 (CYP4A22) using HepaRG (AID 2283495)
Summary of the method: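 Concentration-response (8 points, max 100 uM, 0.5% DMSO) in human HepaRG liver cells after 48 h exposure. CYP4A22 mRNA by TaqMan qRT-PCR with housekeeping-gene normalization.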

[3] = read-out: Cytochrome P450 7A1 (Homo sapiens) (UniProt P22680); experiment: LTEA_HepaRG_CYP7A1: Life Technologies and Expression Analysis (LTEA) Assay for Cytochrome P450 7A1 (CYP7A1) using HepaRG (AID 2283496)
Summary of the method: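 HepaRG, 48 h exposure, 8-pt half-log series from 100 uM, 0.5% DMSO vehicle, duplicates. Readout: TaqMan qRT-PCR mRNA vs three housekeeping genes; bidirectional curve fit against DMSO baseline.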

[4] = read-out: Glutamate-cysteine ligase catalytic (GCLC), GCLC (gene 2729); experiment: LTEA_HepaRG_GCLC: Life Technologies and Expression Analysis (LTEA) Assay for Glutamate-cysteine ligase catalytic (GCLC) using HepaRG (AID 2283498)
Summary of the method: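 Oxidative-stress marker GCLC is measured as mRNA change in human HepaRG liver cells after 48 h chemical treatment in 0.5% DMSO, eight concentrations from 100 uM. Activity is fitted bidirectionally against vehicle.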

[5] = read-out: growth arrest and DNA damage 45 (GADD45G), GADD45G (gene 10912); experiment: LTEA_HepaRG_GADD45G: Life Technologies and Expression Analysis (LTEA) Assay for growth arrest and DNA damage 45 (GADD45G) using HepaRG (AID 2283499)
Summary of the method: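 Concentration-response in HepaRG: 48 h dosing, 0.5% DMSO, highest level 100 uM. GADD45G expression by qRT-PCR, normalised to endogenous controls; bidirectional fit to DMSO.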

[6] = read-out: Glutamate-cysteine ligase regulatory (GCLM), GCLM (gene 2730); experiment: LTEA_HepaRG_GCLM: Life Technologies and Expression Analysis (LTEA) Assay for Glutamate-cysteine ligase regulatory (GCLM) using HepaRG (AID 2283500)
Summary of the method: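 Endpoint is GCLM transcript level by qRT-PCR, normalized to three housekeeping genes, after 48 h chemical exposure of human HepaRG cells (0.5% DMSO vehicle, top 100 uM, half-log dilutions). Fitting was bidirectional relative to DMSO.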

[7] = read-out: Glutathione S-transferase M3 (GSTM3), GSTM3 (gene 2947); experiment: LTEA_HepaRG_GSTM3: Life Technologies and Expression Analysis (LTEA) Assay for Glutathione S-transferase M3 (GSTM3) using HepaRG (AID 2283501)
Summary of the method: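 Expression of GSTM3 is determined by qRT-PCR in human liver HepaRG cells treated 48 h with an 8-point half-log range from 100 uM in 0.5% DMSO.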

[8] = read-out: Heat shock 70 kDa protein 1 (HSPA1A), gene 3303; experiment: LTEA_HepaRG_HSPA1A: Life Technologies and Expression Analysis (LTEA) Assay for Heat shock 70 kDa protein 1 (HSPA1A) using HepaRG (AID 2283502)
Summary of the method: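 Cells were plated and cultured for 48 h, then switched to serum-free induction medium. Chemicals were added at eight half-log concentrations up to 100 uM for 48 h. RNA was then isolated and HSPA1A measured by qRT-PCR with bidirectional curve fitting against DMSO.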

[9] = read-out: 3-Hydroxy-3-Methylglutaryl-CoA Synthase 2 (HMGCS2), HMGCS2 (gene 3158); experiment: LTEA_HepaRG_HMGCS2: Life Technologies and Expression Analysis (LTEA) Assay for 3-Hydroxy-3-Methylglutaryl-CoA Synthase 2 (HMGCS2) using HepaRG (AID 2283504)
Summary of the method: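 This steatosis marker was read as HMGCS2 mRNA change in HepaRG cells treated 48 h with up to 100 uM chemical. Normalisation used housekeeping genes; activity in either direction was fitted relative to 0.5% DMSO vehicle.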

[10] = read-out: Insulin Like Growth Factor 1 (IGF1), IGF1 (gene 3479); experiment: LTEA_HepaRG_IGF1: Life Technologies and Expression Analysis (LTEA) Assay for Insulin Like Growth Factor 1 (IGF1) using HepaRG (AID 2283506)
Summary of the method: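 Cells are thawed, plated and cultured 48 h, then exposed in duplicate to chemical (highest 100 uM, half-log steps, 0.5% DMSO) for another 48 h. Total RNA is analysed by Fluidigm qRT-PCR for IGF1 expression relative to vehicle.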

[11] = read-out: Intercellular Adhesion Molecule 1 (ICAM1), ICAM1 (gene 3383); experiment: LTEA_HepaRG_ICAM1: Life Technologies and Expression Analysis (LTEA) Assay for Intercellular Adhesion Molecule 1 (ICAM1) using HepaRG (AID 2283507)
Summary of the method: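 Using the human liver line HepaRG, compounds are tested in duplicate over 48 h at concentrations up to 100 uM. Expression is determined by TaqMan qRT-PCR, normalized to endogenous controls, and analysed relative to 0.5% DMSO vehicle.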

[12] = read-out: Insulin-like growth factor-binding protein 1 (IGFBP1), IGFBP1 (gene 3484); experiment: LTEA_HepaRG_IGFBP1: Life Technologies and Expression Analysis (LTEA) Assay for Insulin-like growth factor-binding protein 1 (IGFBP1) using HepaRG (AID 2283508)
Summary of the method: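 HepaRG, 48 h, 8 conc. (max 100 uM, half-log), duplicates, 0.5% DMSO. Readout: TaqMan qRT-PCR, ACTB/GAPDH/POLR2A normalisation. Fit: bidirectional vs DMSO.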

[13] = read-out: Interleukin 6 (IL6), IL6 (gene 3569); experiment: LTEA_HepaRG_IL6: Life Technologies and Expression Analysis (LTEA) Assay for Interleukin 6 (IL6) using HepaRG (AID 2283509)
Summary of the method: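 Changes in IL6 mRNA, up or down relative to 0.5% DMSO controls, were derived from concentration-response curves in human HepaRG cells treated for 48 h at up to 100 uM, with ACTB, GAPDH and POLR2A as normalizers.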

[14] = read-out: Interleukin 6 Receptor (IL6R), IL6R (gene 3570); experiment: LTEA_HepaRG_IL6R: Life Technologies and Expression Analysis (LTEA) Assay for Interleukin 6 Receptor (IL6R) using HepaRG (AID 2283510);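 as to AC50: differentiated human HepaRG liver cells in serum-free induction medium; TaqMan qRT-PCR signal normalized to ACTB GAPDH and POLR2A housekeeping genes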
Summary of the method: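 Cells were thawed, plated and cultured 48 h, then medium was changed to serum-free induction medium. Chemicals were added in duplicate (100 uM top, half-log steps, 0.5% DMSO) for 48 h. Lysates were analyzed by qRT-PCR for IL6R expression.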

[15] = read-out: Potassium channel subfamily K member 1 (KCNK1), KCNK1 (gene 3775); experiment: LTEA_HepaRG_KCNK1: Life Technologies and Expression Analysis (LTEA) Assay for Potassium channel subfamily K member 1 (KCNK1) using HepaRG (AID 2283511)
Summary of the method: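 Human HepaRG cultures receive test chemicals for 48 h in 0.5% DMSO, top concentration 100 uM with half-log dilutions. Induction or suppression of KCNK1 mRNA relative to DMSO is derived by bidirectional fitting of qRT-PCR data.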

[16] = read-out: Keratin 19 (KRT19), KRT19 (gene 3880); experiment: LTEA_HepaRG_KRT19: Life Technologies and Expression Analysis (LTEA) Assay for Keratin 19 (KRT19) using HepaRG (AID 2283512)
Summary of the method: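 Readout is qRT-PCR of KRT19 mRNA, normalized to ACTB, GAPDH and POLR2A, from HepaRG cells treated 48 h with eight-point half-log dilutions topping at 100 uM. Activity in either direction is scored relative to 0.5% DMSO vehicle.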

[17] = read-out: JUN Transcription Factor, JUN (gene 3725); experiment: LTEA_HepaRG_JUN: Life Technologies and Expression Analysis (LTEA) Assay for JUN Transcription Factor using HepaRG (AID 2283513)
Summary of the method: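 Read-out is JUN transcript level by TaqMan qRT-PCR, normalized to ACTB, GAPDH and POLR2A, after 48 h chemical treatment of HepaRG cells. Concentration-response spanned eight half-log points up to 100 uM in 0.5% DMSO.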

[18] = read-out: Lipase C (LIPC), LIPC (gene 3990); experiment: LTEA_HepaRG_LIPC: Life Technologies and Expression Analysis (LTEA) Assay for Lipase C (LIPC) using HepaRG (AID 2283514)
Summary of the method: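 In this multiplexed gene-expression screen, human HepaRG cultures received test chemicals for 48 h across eight concentrations with 100 uM highest, in duplicate. Values reflect LIPC mRNA induction or suppression versus DMSO vehicle, from normalized qRT-PCR.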

[19] = read-out: Hypoxia-inducible factor 1-alpha (Homo sapiens) (UniProt Q16665); experiment: LTEA_HepaRG_HIF1A: Life Technologies and Expression Analysis (LTEA) Assay for Hypoxia-inducible factor 1 (HIF1A) Trancription factor using HepaRG (AID 2283503)
Summary of the method: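 HIF1A transcript level read by qRT-PCR (ACTB, GAPDH, POLR2A normalization) after 48 h chemical exposure of HepaRG cultures. Eight half-log concentrations, top 100 uM, 0.5% DMSO vehicle, duplicates; bidirectional curve fit against DMSO baseline.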

HGF (gene 3082) = experiment: LTEA_HepaRG_HGF: Life Technologies and Expression Analysis (LTEA) Assay for Hepatocyte Growth Facto (HGF) using HepaRG (AID 2283505)
Summary of the method: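 Using HepaRG monolayers kept in 0.5% DMSO, chemicals were tested in duplicate over eight half-log concentrations from 100 uM for 48 h. Endpoint: HGF mRNA change relative to DMSO, normalized to ACTB/GAPDH/POLR2A.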

Sequence of Hypoxia-inducible factor 1-alpha (Homo sapiens) (Q16665 whole entry, looked up): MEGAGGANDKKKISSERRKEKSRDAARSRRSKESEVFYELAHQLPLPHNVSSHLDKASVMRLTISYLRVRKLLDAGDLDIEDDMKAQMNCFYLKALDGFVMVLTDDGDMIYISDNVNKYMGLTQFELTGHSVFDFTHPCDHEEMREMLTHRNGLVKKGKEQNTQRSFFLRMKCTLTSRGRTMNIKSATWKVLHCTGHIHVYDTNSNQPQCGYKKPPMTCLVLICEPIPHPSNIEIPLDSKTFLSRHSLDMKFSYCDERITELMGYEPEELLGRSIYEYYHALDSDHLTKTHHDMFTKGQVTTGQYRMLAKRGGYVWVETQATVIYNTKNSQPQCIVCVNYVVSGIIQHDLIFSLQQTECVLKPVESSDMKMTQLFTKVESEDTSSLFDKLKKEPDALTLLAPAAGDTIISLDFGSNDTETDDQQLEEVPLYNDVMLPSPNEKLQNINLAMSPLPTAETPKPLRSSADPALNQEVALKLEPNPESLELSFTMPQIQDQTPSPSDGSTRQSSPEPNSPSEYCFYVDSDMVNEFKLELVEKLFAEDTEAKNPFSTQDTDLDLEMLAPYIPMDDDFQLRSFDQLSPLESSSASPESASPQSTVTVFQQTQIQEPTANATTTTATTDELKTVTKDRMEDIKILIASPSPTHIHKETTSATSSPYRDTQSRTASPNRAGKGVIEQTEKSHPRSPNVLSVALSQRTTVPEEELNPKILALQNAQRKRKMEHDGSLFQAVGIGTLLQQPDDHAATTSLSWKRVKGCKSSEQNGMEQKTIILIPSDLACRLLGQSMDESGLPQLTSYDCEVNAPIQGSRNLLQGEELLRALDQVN

## O=C(CCCN1CCC(O)(c2ccc(Cl)cc2)CC1)c1ccc(F)cc1
[1]
  AC50: 93.2 µM (active)
[2]
  AC50: 64 µM (active)
[3]
  AC50: 82 µM (active)
[4]
  AC50: 77.1 µM (active)
[5]
  AC50: 50 µM (active)
[6]
  AC50: 71.9 µM (active)
[7]
  outcome: inactive
[8]
  AC50: 74.3 µM (active)
[9]
  AC50: 84.4 µM (active)
[10]
  AC50: 78.5 µM (active)
[11]
  AC50: 75 µM (active)
[12]
  AC50: 71.1 µM (active)
[13]
  AC50: 80.9 µM (active)
[14]
  AC50: 50 µM (active)
[15]
  AC50: 84.4 µM (active)
[16]
  AC50: 36.7 µM (active)
[17]
  AC50: 82.7 µM (active)
[18]
  AC50: 84.9 µM (active)

## CCCCc1oc2ccccc2c1C(=O)c1cc(I)c(OCCN(CC)CC)c(I)c1
[1]
  AC50: 69.9 µM (active)
[4]
  AC50: 67.4 µM (active)
[5]
  AC50: 55.1 µM (active)
[6]
  AC50: 61.8 µM (active)
[7]
  AC50: 37.8 µM (active)
[8]
  AC50: 60 µM (active)
[19]
  AC50: 64.5 µM (active)
[9]
  AC50: 61.6 µM (active)
HGF (gene 3082)
  outcome: inactive
[10]
  AC50: 46.2 µM (active)
[11]
  AC50: 59.5 µM (active)
[12]
  AC50: 54 µM (active)
[13]
  AC50: 61.9 µM (active)
[14]
  outcome: inactive
[15]
  AC50: 55.5 µM (active)
[16]
  AC50: 37.8 µM (active)
[17]
  AC50: 66.1 µM (active)
[18]
  AC50: 55.7 µM (active)

## OCC(CO)(CBr)CBr
[1]
  outcome: inactive
[2]
  outcome: inactive
[3]
  outcome: inactive
[4]
  outcome: inactive
[5]
  outcome: inactive
[6]
  outcome: inactive
[7]
  outcome: inactive
[8]
  outcome: inactive
[19]
  outcome: inactive
[9]
  outcome: inactive
HGF (gene 3082)
  outcome: inactive
[10]
  outcome: inactive
[11]
  outcome: inactive
[12]
  outcome: inactive
[13]
  outcome: inactive
[14]
  outcome: inactive
[15]
  outcome: inactive
[16]
  outcome: inactive
[17]
  outcome: inactive
[18]
  outcome: inactive

## CCCCC(CC)C(=O)O (stereo unspecified)
[1]
  outcome: inactive
[2]
  outcome: inactive
[3]
  outcome: inactive
[4]
  outcome: inactive
[5]
  outcome: inactive
[6]
  outcome: inactive
[7]
  outcome: inactive
[8]
  outcome: inactive
[19]
  outcome: inactive
[9]
  outcome: inactive
HGF (gene 3082)
  outcome: inactive
[10]
  outcome: inactive
[11]
  outcome: inactive
[12]
  outcome: inactive
[13]
  outcome: inactive
[14]
  outcome: inactive
[15]
  outcome: inactive
[16]
  outcome: inactive
[17]
  outcome: inactive
[18]
  outcome: inactive
